The nature of assay [1]: qHTS assay for small molecule agonists of the p53 signaling pathway (AID 651631; calls by dose curve; also: nearly all actives have a fitted effect of over 15% in size). The procedure, abridged: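 HCT-116 p53RE-bla reporter line, 16 h compound treatment at 37 °C, then fluorescence after 2 h with B/G FRET substrate.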
Assay [2] in a line: qHTS assay for small molecules that induce genotoxicity in human embryonic kidney cells expressing luciferase-tagged ATAD5 (AID 651632). Also: nearly all actives have a fitted effect of over 15% in size. The procedure, abridged:
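Concentration-response screen for ATAD5 upregulation in HEK293T luciferase reporter cells; 16 hr treatment at 37C, then luminescence after 30 min with Amplite at room temperature.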
On the technique in general: Quantitative high-throughput screening tests each substance at several concentrations.

Assay [3] in a line: qHTS assay for small molecule agonists of the p53 signaling pathway - cell viability (AID 651633; calls by dose curve;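 also: p53RE-bla HCT reporter cells with a stable beta-lactamase p53 reporter; series mostly up to about 83 µM; nearly all actives have a fitted effect of over 30% in size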). Put shortly:
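p53RE-bla cells were treated with compound for 16 hours at 37 C. Cytotoxicity was then measured as CellTiter-Glo luminescence after 30 min at room temperature.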

Assay [4] can be described thus: qHTS assay for small molecules that induce genotoxicity in human embryonic kidney cells expressing luciferase-tagged ATAD5 - cell viability (AID 651634; calls by dose curve; also: nearly all actives have a fitted effect of over 25% in size). Put shortly: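 15.5 hr compound or vehicle exposure of HEK293T cells expressing luciferase-tagged ATAD5 at 37C; live-cell protease activity is read by fluorescence after 30 min of CellTiter-Fluor.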
The nature of assay [5]: qHTS assay for small molecule disruptors of the mitochondrial membrane potential - cell viability (AID 720634; calls by dose curve;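 also: human HepG2 liver cancer cells; series mostly up to about 83 µM; nearly all actives have a fitted effect of over 20% in size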). Put shortly:
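In this qHTS format, HepG2 cells plated overnight were pinned with compound, incubated 1 hr, and assayed for ATP luminescence with CellTiter-Glo after m-MPI dye addition.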

Assay [6] can be described thus: qHTS assay for small molecule disruptors of the mitochondrial membrane potential (AID 720635). Also: potency is read from the fitted curve at half-maximal effect. Put shortly:
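HepG2 cells exposed to compound 1 hr at 37C, then Mito-MPS dye 30 min. Ratio read of aggregate (540/590 nm) versus monomer (490/535 nm) fluorescence.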

The nature of assay [7]: qHTS assay to test for compound auto fluorescence at 590 nm (red) in HepG2 cells (AID 720674). The procedure, abridged: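 Seeding: 2,000 HepG2 cells/well, MEM/10% FBS, overnight 37 C. Dosing: compound vs DMSO. Incubation: 1 hr, 37 C, 5% CO2. Read: fluorescence 540 ex/590 em, Rose Bengal sodium as red reference.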
Assay [8] can be described thus: qHTS assay to test for compound auto fluorescence at 535 nm (green) in HepG2 cells (AID 720675).
Assay [9] in a line: qHTS assay to test for compound auto fluorescence at 590 nm (red) in HEK293 cells (AID 720679). The procedure, abridged:
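HEK293 cells (2,000/well, 10% dialyzed FBS) attached 4-5 hr, then dosed with compound or DMSO and incubated overnight at 37C, 5% CO2. Red fluorescence read at 540/590 nm, Rose Bengal sodium as reference fluorophore.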

A short description of assay [10]: qHTS assay to test for compound auto fluorescence at 535 nm (green) in HEK293 cells (AID 720680).
Assay [11] can be described thus: qHTS assay to test for compound auto fluorescence at 460 nm (blue) in HEK293 cell free culture (AID 720681). Put shortly:
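Compounds were added to cell-free DMEM with 10% FBS and fluorescence read directly. The blue channel used 405 nm excitation and 460 nm emission, with triamterene as the reference fluorophore.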

Assay [12] is described as follows: qHTS assay to test for compound auto fluorescence at 535 nm (green) in HEK293 cell free culture (AID 720682). Put shortly:
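Steps: dispense DMEM/10% FBS into empty wells; pin in compound or DMSO; measure fluorescence at 485/535 nm. Values are fluorescein equivalents.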

The nature of assay [13]: qHTS assay to test for compound auto fluorescence at 590 nm (red) in HEK293 cell free culture (AID 720683). The procedure, abridged:
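Cell-free wells of DMEM with 10% FBS received compound, and intrinsic fluorescence was read at excitation/emission 540/590 nm. Values expressed as equivalence to Rose Bengal sodium.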

Assay [14] is described as follows: qHTS assay to test for compound auto fluorescence at 590 nm (red) in HepG2 cell free culture (AID 720684). The procedure, abridged:
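Rose Bengal sodium served as the reference for red signal. Test compounds were dispensed into serum-containing MEM (10% FBS) without cells, and plates were read at 540/590 nm.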

Assay [15] in a line: qHTS assay to test for compound auto fluorescence at 460 nm (blue) in HepG2 cell free culture (AID 720685). The procedure, abridged:
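Cell-free plates of MEM plus 10% FBS received 23 nL compound or DMSO vehicle; blue-channel (405/460 nm) intensity scored against triamterene as reference fluorophore.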

A short description of assay [16]: qHTS assay to test for compound auto fluorescence at 535 nm (green) in HepG2 cell free culture (AID 720686).
Assay [17] can be described thus: qHTS assay to test for compound auto fluorescence at 460 nm (blue) in HepG2 cells (AID 720687). The procedure, abridged:
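HepG2 cells in MEM with 10% FBS, attached overnight at 37 C, were exposed to compound or DMSO for 1 hr at 37 C, 5% CO2. Blue fluorescence was read at 405/460 nm, with triamterene as reference fluorophore.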

A short description of assay [18]: qHTS assay to test for compound auto fluorescence at 460 nm (blue) in HEK293 cells (AID 720678). The procedure, abridged: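 HEK293 cells (2,000/well, medium with 10% dialyzed FBS) attached 4-5 hr, then exposed to compound overnight at 37C, 5% CO2. Blue fluorescence read at 405/460 nm, with triamterene as reference fluorophore.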
Assay [19] has as its target Glucocorticoid receptor (Homo sapiens) (UniProt P04150). Nature of the assay: qHTS assay to identify small molecule agonists of the glucocorticoid receptor (GR) signaling pathway (AID 720691; active = well fitted activation curve with a large enough effect in the signal ratio in the repeat runs, not every such curve was filed as active; the % refers to the signal ratio). The procedure, abridged: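 Measures GR pathway activation through a GRE-beta-lactamase reporter stably integrated in HeLa cells, with 18 h compound treatment at 37 C and fluorescence detection using a FRET substrate.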

Assay [20] shares this target. Briefly: qHTS assay to identify small molecule antagonists of the glucocorticoid receptor (GR) signaling pathway (AID 720692; active = well fitted inhibition curve with a large enough effect in the signal ratio in the repeat runs, not every such curve was filed as active; the % refers to the signal ratio). Put shortly: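 Tox21 10K library screened in concentration-response for blockade of dexamethasone (5 nM final)-induced GRE-bla reporter activity in HeLa cells; 18 h treatment, fluorescence read.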

This is an account of results in PubChem BioAssay (Tox21).

A number with no mark means an inactive call. Results filed as inconclusive are left out. Activity calls are given as the source filed them. Unless noted, calls follow the shape of the dose curve; as a rule, active = well fitted curve in the direction sought with a large enough effect in the repeat runs; inconclusive = weak or mixed curves; inactive = no such curve, though single readings can be large; an effect the other way counts as inactive or inconclusive.

Glucocorticoid receptor (Homo sapiens), sequence (P04150 whole entry, looked up): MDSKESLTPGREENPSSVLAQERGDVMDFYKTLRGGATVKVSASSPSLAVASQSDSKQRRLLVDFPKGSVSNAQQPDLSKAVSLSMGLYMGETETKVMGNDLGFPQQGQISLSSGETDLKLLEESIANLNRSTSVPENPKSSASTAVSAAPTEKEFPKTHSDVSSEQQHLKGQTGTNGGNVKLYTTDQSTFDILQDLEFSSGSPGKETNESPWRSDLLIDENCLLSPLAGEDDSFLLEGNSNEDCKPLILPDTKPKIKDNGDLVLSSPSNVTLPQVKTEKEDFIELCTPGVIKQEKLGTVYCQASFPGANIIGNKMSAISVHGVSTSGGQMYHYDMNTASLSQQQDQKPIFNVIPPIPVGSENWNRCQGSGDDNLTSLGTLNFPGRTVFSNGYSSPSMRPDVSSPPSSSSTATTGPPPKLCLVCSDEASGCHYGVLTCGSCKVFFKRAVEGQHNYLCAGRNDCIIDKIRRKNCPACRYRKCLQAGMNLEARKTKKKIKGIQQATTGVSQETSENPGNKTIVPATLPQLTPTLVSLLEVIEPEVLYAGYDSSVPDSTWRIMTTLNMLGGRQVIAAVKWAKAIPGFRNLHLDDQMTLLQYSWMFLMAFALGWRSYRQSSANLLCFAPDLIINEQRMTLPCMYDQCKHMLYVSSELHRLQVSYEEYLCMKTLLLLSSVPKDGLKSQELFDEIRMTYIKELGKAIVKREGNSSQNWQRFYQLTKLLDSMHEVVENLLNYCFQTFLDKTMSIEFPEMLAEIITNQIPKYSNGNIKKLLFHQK

As for `O=C1c2ccccc2C(=O)C1c1ccc(Br)cc1`, the Potency result in assay [1], in [2], in assay [3], in [4], in assay [5] and in [6] was “inactive” each time. The Potency entry in assay [11], in [15] and in assay [17] was “inactive” throughout. Moreover, the outcome in assay [7], in [8], in assay [9], in assay [10], in assay [12] and in assay [13] was inactive. Besides, the compound was called inactive in assay [14] and in assay [16].
As to `C=C1C[C@@]23CC[C@H]4[C@@](C)(CCC[C@@]4(C)C(=O)O[C@@H]4O[C@H](CO)[C@@H](O)[C@H](O)[C@H]4O)[C@@H]2CC[C@]1(O[C@@H]1O[C@H](CO)[C@@H](O)[C@H](O[C@@H]2O[C@H](CO)[C@@H](O)[C@H](O)[C@H]2O)[C@H]1O[C@@H]1O[C@H](CO)[C@@H](O)[C@H](O)[C@H]1O)C3`, the Potency result in assay [1], in assay [2], in [3], in [4], in assay [5] and in assay [6] was “inactive” in each case. Besides, the Potency entry in assay [18], in [11], in [15], in [17] and in assay [19] was “inactive” throughout. In addition, the compound was called inactive in assay [8], in [9], in assay [10], in assay [12], in [13] and in [14]. Further, the outcome in [16] was inactive.
With `CC(=O)OCC[N+](C)(C)C`, the Potency result in [1], in assay [2], in assay [3], in assay [4], in assay [5] and in assay [6] was “inactive” throughout. The Potency result in assay [18], in assay [11], in [15], in assay [17], in assay [19] and in [20] was “inactive” throughout. Also, the call in assay [7], in [8], in assay [9], in [10], in assay [12] and in assay [13] was inactive. The compound was classed as inactive in [14] and in [16].
In the case of `O=C(O)c1ccc(OCCCOc2ccc(C(=O)O)cc2)cc1`, the Potency result in assay [1], in assay [2], in assay [3], in [4], in assay [5] and in assay [6] was “inactive” in each case. Also, the Potency result in assay [18], in assay [11], in assay [15] and in assay [17] was “inactive” throughout. Moreover, the outcome in assay [7], in assay [8], in assay [9], in [10], in assay [12] and in assay [13] was inactive. For the same compound, the outcome in assay [14] and in [16] was inactive.
As to `CCOC(=O)c1ccc(I)cc1`, the Potency entry in [1], in assay [2], in [3], in [4], in assay [5] and in assay [6] was “inactive” each time. Moreover, the Potency result in assay [18], in assay [11] and in assay [17] was “inactive” throughout. Besides, the outcome in assay [7], in [8], in assay [9], in assay [10], in [12] and in assay [13] was inactive. In addition, the result in assay [14] and in assay [16] was inactive.
Consider `Cc1[nH]cnc1CN1CCc2c(c3ccccc3n2C)C1=O`, for which the Potency entry in assay [1], in [2], in assay [3], in assay [4], in [5] and in assay [6] was “inactive” throughout. Moreover, the Potency entry in assay [18], in assay [11], in assay [15] and in [17] was “inactive” each time. The result in [7], in assay [8], in assay [9], in [10], in [12] and in [13] was inactive. The compound was classed as inactive in assay [14] and in assay [16].
Regarding `O=Cc1c2ccccc2c(Cl)c2ccccc12`, the Potency entry in assay [1], in assay [2], in assay [3], in assay [4], in [5] and in assay [11] was “inactive” throughout. In addition, the Potency result in assay [15], in assay [17], in assay [19] and in assay [20] was “inactive” in each case. In assay [6], the Potency was 8.42 µM (active). Also, the compound was called inactive in assay [7], in [8], in assay [9], in assay [10], in assay [12] and in assay [13]. Moreover, the outcome in [14] and in [16] was inactive.
